Laboratory results as given in ChEMBL document CHEMBL3988442, “University of Dundee, Small-Polar-MMV Screening Library” (2021).
About 13,000 (27%) of roughly 48,000 compounds showed an effect of 50% or more. Some of the results follow.

test system: Wolbachia pipientis; assay: Anti-Wolbachia Cell-Based Screen; format: functional; design: scale not given: in the data most compounds retested in dose-response had high values; details: 5 µM

| Compound | Percent Effect |
| --- | --- |
| O=C(O)C(F)(F)F.O=C(O)C(F)(F)F.O=C1[C@H]2CN(C3CCOCC3)C[C@H]2CN1Cc1ccncc1 | -10.38% |
| CC(C)c1nc(N2CCN3CCCC3C2)c2cnn(C)c2n1 (stereo not drawn) | 18.47% |
| O=C(O)C(F)(F)F.O=C(O)C(F)(F)F.OCCN1CC2(CCN(c3ccccc3)C2)C1 | 6.244% |
| Fc1cccc(CN2C[C@@H]3CN(c4ncccn4)C[C@@H]3C2)c1.O=C(O)C(F)(F)F.O=C(O)C(F)(F)F | 102.6% |
| Cc1cccc(CC(=O)N2CCCC(N(C)CCCN(C)C)C2)c1 (stereo not drawn) | 81.85% |
| Cc1ccccc1CC(=O)N1C[C@@H](O)[C@H](N2CCN(C)CC2)C1 | 176.4% |
| O=S(=O)(C1CC1)N1CCC2(CCCN(Cc3ccccn3)C2)CC1 | 112.9% |
| Cc1cccc(CN2C[C@@H]3COC[C@H](NS(C)(=O)=O)[C@@H]3C2)n1.O=C(O)C(F)(F)F.O=C(O)C(F)(F)F | 86.62% |
| CN(C)c1ncc2c(c1C(=O)O)CCN(Cc1ccco1)C2.O=C(O)C(F)(F)F.O=C(O)C(F)(F)F | 87.52% |
| CN(C)c1nccc(N2CCO[C@H]3CN(Cc4ccco4)C[C@H]32)n1 | 68.55% |
| CN(C)C(=O)CN1CCC2(CCCN(Cc3cccnc3)C2)C1=O.O=C(O)C(F)(F)F.O=C(O)C(F)(F)F (stereo not drawn) | -8.484% |
| CNC(=O)[C@H]1C[C@@H]2CN(C(=O)c3ccc(C)nc3)C[C@@H]2N1C(C)C.O=C(O)C(F)(F)F.O=C(O)C(F)(F)F | 4.326% |
| Cc1noc(C)c1CN1CC2(CCCCN2C)CC1=O.O=C(O)C(F)(F)F (stereo not drawn) | -9.804% |
| CC(C)N1CCc2c(CN(C)Cc3ccco3)cncc2C1.Cl.Cl.Cl | 5.952% |
| COc1ccc(CCN)cc1-c1ccc(O)cc1 | -1.441% |
| Cl.O=C(N[C@H]1CN[C@H]2CCCO[C@H]21)c1cscn1 | 6.195% |
| CC(C)NC(=O)c1ccc2c(c1)C1(CCN(C(C)C)CC1)C(=O)N2.O=C(O)C(F)(F)F | 106.4% |
| Cc1nc(C2(NCc3ccc(C#N)cc3F)CCCCC2)no1 | 2.337% |
| OCC1N(Cc2ccco2)[C@H]2CC[C@]1(O)CC2 (stereo partly drawn) | 109.9% |
| CS(=O)(=O)N1CCC2(CCCN(Cc3ccccn3)C2)CC1.O=C(O)C(F)(F)F | 4.513% |
| CCN1CCOCC2(CCCN(C(=O)c3ccncc3F)C2)C1.O=C(O)C(F)(F)F (stereo not drawn) | 92.47% |
| Cc1csc([C@H]2C[C@@H]3CCN(Cc4cc(C)on4)C[C@H]3O2)n1 | 115.5% |
| Cc1cccnc1CC(C)NC1CCSCC1 (stereo not drawn) | -10.51% |
| CN(c1ncccc1C#N)C1CCN(CCc2ccccn2)CC1 | 3.648% |

| Compound | Percent Effect |
| --- | --- |
| O=C(c1onc2ccccc12)N1CCC2(CCCNC2)C1 (stereo not drawn) | 102.5% |
| CC(=O)c1cn(CC(=O)N2CCC3(CC2)OCCO3)c2ccccc12 | -19.35% |
| CC(C)N1C(=O)C2(CCN(C)CC2)c2cc(F)ccc21.Cl | -32.23% |
| O=C1N(Cc2cccnc2)C[C@H]2CN(C3CCOCC3)CCN12 | -6.635% |
| CC(Cn1cccn1)NCC(=O)NC1CCOCC1 (stereo not drawn) | 1.6% |
| CNC(=O)CN1CCO[C@H]2CN(C(=O)c3ccncc3F)C[C@H]21.O=C(O)C(F)(F)F | -18.06% |
| CS(=O)(=O)NCc1cncc2c1CCN(CC1CCOC1)C2.Cl.Cl (stereo not drawn) | -2.425% |
| Cc1ccc(CN2CCO[C@@H]3[C@@H](OCc4cccnc4)CC[C@@H]32)o1 | 103.6% |
| O=C(C1CC(=O)N(c2ccccc2)C1)N1CCC2(CC1)OCCO2 (stereo not drawn) | -2.385% |
| CN1CCC2(CC1)C(=O)N(c1cccnc1)c1ccc(F)cc12.Cl | -1.333% |
| CCc1ncc(CN2C[C@H]3CC[C@@H]2CN(C(=O)C2CCC2)C3)cn1 | -5.818% |
| CC(C)(C)n1cc(C(=O)NCCCn2ccnc2)c2cccnc21 | 3.37% |
| c1cnc(N2CCCC3(CCN(Cc4cccs4)C3)C2)nc1 (stereo not drawn) | 109.3% |
| Cc1ccc(CN2CC[C@@H]3[C@H]2CCC(=O)N3Cc2ccncc2)s1.O=C(O)C(F)(F)F.O=C(O)C(F)(F)F | 13.87% |
| CC(C)(C)n1cc(C2=CCN(CCN3CCCCCC3)CC2)cn1 | -14.66% |
| COCCn1c(C(=O)NC(C(N)=O)C(C)C)cc2ccccc21 (stereo not drawn) | -3.087% |
| Cc1nc(CN2CCOC3(CCCC3)C2)no1 | 71.5% |
| O=C(Nc1cccnc1)[C@H]1CN(C2CCCC2)C[C@H]2OCC[C@@H]12.O=C(O)C(F)(F)F.O=C(O)C(F)(F)F | 2.861% |
| COCCN1CCN(Cc2ccco2)Cc2ccc(C)nc21.O=C(O)C(F)(F)F.O=C(O)C(F)(F)F | -4.487% |
| COCCN1CCC2(C1)CN(c1ncc(F)cn1)C2.O=C(O)C(F)(F)F | 4.032% |
| O=C(O)C(F)(F)F.O=C(O)C(F)(F)F.O=C1N(c2cccnc2)CCC12CCCN(Cc1ccoc1)C2 (stereo not drawn) | -1.124% |
| Cc1ccc(CC(=O)N2CCN(CC(O)c3ccccc3)CC2)cn1 (stereo not drawn) | -5.029% |
| c1ccc(O[C@@H]2CC[C@H]3[C@H]2OCCN3Cc2ccsc2)nc1 | -6.73% |
| O=C(CC1CC1)N[C@@H]1CN(Cc2cccnc2)C[C@@H]2CCCO[C@@H]21.O=C(O)C(F)(F)F.O=C(O)C(F)(F)F | -3.357% |

| Compound | Percent Effect |
| --- | --- |
| O=C(C1CCC1)N1CCO[C@@H]2CNC[C@@H]21 | 7.79% |
| COCc1cn(C[C@H]2CC3CCN2C[C@@H]3C(=O)Nc2ccccc2)nn1 (stereo partly drawn) | -0.5907% |
| O=C(O)C(F)(F)F.c1cnc(N2C[C@H]3CCN(Cc4ccncc4)C[C@H]3C2)nc1 | 87.9% |
| CN1CCN2C(=O)N(C3CCOCC3)C[C@H]2C1 | -7.245% |
| Cc1oncc1C(=O)N[C@@H]1CN(C2CCC2)C[C@@H]2CCCO[C@@H]21.O=C(O)C(F)(F)F | 88.41% |
| Cc1cnc(N2CCC3(CCCCN3C)C2)nc1.O=C(O)C(F)(F)F (stereo not drawn) | -23.72% |
| O=C(Nc1ccccc1)C1=NOC2(CCCNC2)C1 (stereo not drawn) | -15.15% |
| CC(C)CNC(=O)N1C[C@@H]2CCCN[C@@H]2C1 | -10.44% |
| Cc1ccc(CN2CC3(CCN(C(=O)c4cccnc4)C3)C2)o1.O=C(O)C(F)(F)F.O=C(O)C(F)(F)F | 90.74% |
| COc1ccc(Cl)cc1CC(=O)N1CCN(CC(C)(C)O)CC1 | 104.9% |
| Cl.NCC1(c2cccc(Br)c2)CCOCC1 | -3.113% |
| Cc1cccc(C)c1NC(=O)CNC(C)Cc1ccsc1 (stereo not drawn) | -3.648% |
| CC[C@@H]1N(CC2CC2)CCC[C@]12CCC(=O)N2.O=C(O)C(F)(F)F | -18.87% |
| Cc1c(CC(=O)N2CCN(CC(F)(F)F)CC2)nnn1-c1ccccc1 | -7.021% |
| Fc1cnc(N2CCN3C[C@H](Oc4cncnc4)C[C@H]3C2)nc1.O=C(O)C(F)(F)F.O=C(O)C(F)(F)F | 110.2% |
| O=C(O)C(F)(F)F.O=C(O)C(F)(F)F.c1cnc(N2CCN3C[C@H](Oc4cncnc4)C[C@H]3C2)nc1 | 105.8% |
| O=C([C@H]1C[C@H]2OCC[C@H]2N(Cc2ccncc2)C1)N1CCCCO1 | -15.5% |
| O=C(Nc1cc(C(F)(F)F)c[nH]c1=O)C1CCCN1 (stereo not drawn) | 84.36% |
| Cc1noc(C)c1CN1CCCC2(CCN(CC3CCCC3)C2)C1.O=C(O)C(F)(F)F (stereo not drawn) | 102.6% |
| N#Cc1ccc(NC2CCN(c3ncccn3)CC2)cc1Cl | -9.238% |
| c1ccc(CO[C@@H]2CN(Cc3ccoc3)[C@@H]3COC[C@@H]32)nc1 | 117.8% |
| CCC(CC)CN1CCC2(CCCN(c3ncccn3)C2)C1 (stereo not drawn) | -25.35% |
| O=C1CO[C@H]2CN(C3CCOCC3)C[C@H]2N1Cc1ccccn1 | -4.247% |
| Cc1nnc([C@@H]2C[C@H]3CN(C4CCC4)C[C@H]3O2)[nH]1.O=C(O)C(F)(F)F | 6.797% |

| Compound | Percent Effect |
| --- | --- |
| c1cnc(NC[C@H]2OC[C@@H]3CCN(Cc4ccncc4)C[C@@H]32)nc1 | 115% |
| Cl.FC(F)(F)c1nc(C2CCCNC2)no1 (stereo not drawn) | 113.6% |
| Clc1ccc(-n2nnnc2C2(NCc3ccco3)CCCCC2)cc1 | 73.59% |
| CO[C@H]1CN(CC2CCOCC2)[C@@H]2CCCO[C@H]12.O=C(O)C(F)(F)F | 117.1% |
| CCCN1CCN(C(=O)c2ccnc(N)c2)[C@H]2CS(=O)(=O)C[C@H]21 | -9.553% |
| O=C(c1ccc2c(c1)COC2)N1CCC(Nc2ccccc2)CC1 | 5.047% |
| CC(C)C(=O)N1CCCC2(CCCN2Cc2cccnc2)C1 (stereo not drawn) | -11.99% |
| CN1CC[C@@H]2OC[C@H](C(=O)N(C)Cc3ccccn3)C[C@@H]2C1.O=C(O)C(F)(F)F.O=C(O)C(F)(F)F | 91.38% |
| O=C(Cc1ccc(CO)cc1)N1CCN(CC2CC2)[C@@H]2CS(=O)(=O)C[C@@H]21 | -14.38% |
| COc1cccc(CC(C)NC(=O)NC(C)C)c1 (stereo not drawn) | -4.746% |
| CCOCCN1C[C@H](C(=O)Nc2cccnc2)[C@@H]2CCO[C@@H]2C1.O=C(O)C(F)(F)F.O=C(O)C(F)(F)F | 4.673% |
| O=C(O)C(F)(F)F.c1cnc(N2CCOC3(COCCN(Cc4cc[nH]n4)C3)C2)nc1 (stereo not drawn) | -4.382% |
| CN(Cc1ccccn1)C1CCC[C@@H]2CN(CC3CC3)C[C@H]12.O=C(O)C(F)(F)F.O=C(O)C(F)(F)F (stereo partly drawn) | -32.78% |
| Cc1cccc(CN2CC3C[C@]3(NC(=O)c3ccoc3)C2)n1 (stereo partly drawn) | -6.434% |
| Cc1noc([C@H]2C[C@H]3OCC[C@H]3N(Cc3ccncc3)C2)n1 | 9.305% |
| COCCN1CCN(Cc2ccncc2)[C@H]2CS(=O)(=O)C[C@H]21 | 0.5994% |
| COCc1cncc2c1CCN(Cc1ccccn1)C2.O=C(O)C(F)(F)F.O=C(O)C(F)(F)F.O=C(O)C(F)(F)F | 9.224% |
| Cc1cnc(NCCc2c[nH]cn2)nc1-c1ccnn1C | -2.604% |
| c1cncc(CN2CCC3(CCCN(c4nncs4)C3)C2)c1 (stereo not drawn) | 3.767% |
| CCCSCC(=O)N1C[C@H]2CC[C@@H]1CN(Cc1cccnc1)C2 | -15.35% |
| Cc1cnc(N2CCC3(CC2)CN(Cc2cccs2)CCO3)nc1.O=C(O)C(F)(F)F.O=C(O)C(F)(F)F | 102.1% |
